This is a sample that favours compounds with a hit; in the whole collection about 2.7% have one here.
ALOX12 inh: inhibitors of human 12S-lipoxygenase ALOX12 | Potency, µM (top dose mostly 108 µM), without a hit: at the top dose activity change, negative = inhibition, usual class: inhibitors | actives 1.1% (n = 580,000) | P18054 | purified 12hLO, xylenol orange hydroperoxide absorbance | AID 1671190; further: on the % scale 0 is the no-effect control and ±100 the full control effect
Target sequence (P18054 whole entry, looked up): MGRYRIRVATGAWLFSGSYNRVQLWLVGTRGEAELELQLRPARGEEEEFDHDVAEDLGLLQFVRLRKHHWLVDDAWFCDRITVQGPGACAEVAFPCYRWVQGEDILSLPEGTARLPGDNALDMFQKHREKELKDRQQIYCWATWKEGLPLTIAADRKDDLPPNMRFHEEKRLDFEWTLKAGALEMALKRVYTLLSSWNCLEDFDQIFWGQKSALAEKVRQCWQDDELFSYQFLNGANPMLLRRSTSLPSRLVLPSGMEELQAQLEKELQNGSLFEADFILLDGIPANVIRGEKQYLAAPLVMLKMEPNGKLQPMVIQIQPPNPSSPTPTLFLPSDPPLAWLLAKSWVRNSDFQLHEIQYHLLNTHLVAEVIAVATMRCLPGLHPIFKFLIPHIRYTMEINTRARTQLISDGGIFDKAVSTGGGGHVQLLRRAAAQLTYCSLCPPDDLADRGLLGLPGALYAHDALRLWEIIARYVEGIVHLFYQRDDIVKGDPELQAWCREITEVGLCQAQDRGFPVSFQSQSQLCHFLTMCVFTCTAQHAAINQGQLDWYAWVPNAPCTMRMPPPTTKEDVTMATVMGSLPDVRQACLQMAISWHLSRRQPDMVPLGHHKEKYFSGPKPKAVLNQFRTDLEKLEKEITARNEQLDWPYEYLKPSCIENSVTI
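Purified human 12hLO (150 nM final) in 25 mM Hepes, 0.01% Triton X-100, pH 7.0 was preincubated 15 min at room temperature with compound. Then 40 uM arachidonic acid was added, 30 min. Hydroperoxide was read by Fe-XO absorbance ratio 573/405 nm.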
HepG2 viability: kills HepG2 cells in TGF-b inhibitor counter-screen; HepG2 CAGA-GFP viability, ATP luminescence, 18 h; Potency, µM (highest dose often 46.1 µM), without a hit: top-dose activity change, negative = cytotoxicity, most hits filed as cytotoxic; actives 0.76% (n = 410,000)
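HepG2 CAGA-GFP cells (1000/well, DMEM with 1% FBS) received compound, then TGF-beta at 500 pg/mL final, and were incubated 18 hours at 37 degrees C. Viability was read by CellTiter-Glo luminescence. Media-only wells were set as complete cell-killing and DMSO as no toxicity.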
TGFb SMAD3 inh: TGF-b pathway inhibition. HepG2 CAGA-GFP TGF-b/SMAD3 reporter, GFP fluorescence, 18 h; TGF-beta stimulated, 500 pg/mL final. Potency, µM (top dose mostly 46.1 µM), inactives show top-dose activity, negative = inhibition, usual class: inhibitors. actives 1.2% (n = 410,000); further: on the % scale 0 is the no-effect control and ±100 the full control effect; nearly all actives have a fitted effect of over 65% in size
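Inhibition was scored as loss of TGF-beta-induced (500 pg/mL final, 18 hours, 37 degrees C) GFP in HEPG2 cells carrying a CAGA-GFP reporter, in DMEM with 1% FBS. Well GFP was summed per cell; Activity was normalised to unstimulated and stimulated DMSO wells, then concentration-response fitting.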
S2 tox: cell viability loss in ATXN counter-screen. actives 0.49% (n = 400,000). S2 cells (HEK-293 line with an ATXN2-luciferase reporter) viability, CellTiter-Fluor protease fluorescence, 24 h. Potency, µM (highest dose often 56.7 µM), most hits filed as cytotoxic; further: nearly all actives have a fitted effect of over 40% in size
ATXN2 expr inh: inhibitors of ATXN2 expression | Potency, µM (series often up to 57 µM), without a hit: top-dose activity change, negative = inhibition, usual class: inhibitors | actives 0.72% (n = 360,000) | HEK-293 ATXN2-luciferase reporter, luminescence, 24 h; further: on the % scale 0 is the no-effect control and ±100 the full control effect; nearly all actives have a fitted effect of over 55% in size
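qHTS (up to 57 uM final) was run with 24 h compound exposure of reporter cells at 37 °C. Each well was multiplexed: SteadyGlo luminescence measured ATXN2-luciferase expression after a fluorogenic Gly-Phe-AFC viability readout (25 uM final).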
* hit, by the source's call; i = inactive; u = inconclusive; x = not tested or not shown; ! = repeats disagree; [ ] = remark or other dose. The call rests on the fitted dose curve; in most records, active means well fitted curve in the direction sought with a large enough effect; inconclusive means small, poorly fitted or top-dose-only effect, or another doubt; inactive means no such curve, though single readings can be large; an effect the other way counts as inactive or inconclusive. Potency means the concentration at half of the fitted maximal effect.

SMILES | ALOX12 inh | HepG2 viability | TGFb SMAD3 inh | S2 tox | ATXN2 expr inh
OC[C@@H]1[C@@H](c2ccc(Cl)cc2)C(c2ccc(F)cc2)=NN1c1ccccc1 | u | -99.8% | u | x | -17.2%
CCN(CC)CCOC(=O)c1ccc(NC(=O)c2nn(-c3ccc(C)cc3)c(=O)c3c2c2ccccc2n3C)cc1 | u | 3.55µM* | 4.47µM* | x | x
Cc1ccc(/C=N/Nc2cc(C)nc(NCc3ccccc3)n2)cc1 | u | 12.6µM* | u | i | -30.4%
COC(=O)CC1CCCCN1CC(=O)NC(=O)NCc1ccco1 (configuration not stated) | 1.4% | x | x | x | x
FC(F)(F)c1cccc(NC(=S)Nc2ccc(Cl)c(Cl)c2)c1 | 0.0% | -26.8% | u | i | u
CC1CCN(c2ccc(NC(=O)c3ccccc3SC3CCS(=O)(=O)C3)cc2)CC1 (configuration not stated) | 6.31µM* | x | x | x | x
Cc1ccc(NC(=O)CSc2ncc(S(=O)(=O)c3ccc(C(C)C)cc3)c(=O)[nH]2)cc1C | 44.7µM* | -16.2% | -13.5% | i | -12.4%
CCC(C)(C)NC(=O)CC(NC(N)=O)c1ccccc1C (configuration not stated) | 7.7% | x | x | x | x
S=c1[nH]c2ccc(Cl)cc2s1 | -73.7% | 4.3% | 3.8% | i | x
CCN(CCNCC(O)COc1ccccc1C(C)C)c1cccc(C)c1 (configuration not stated) | u | 15.8µM* | u | x | u
Cc1ccccc1C(=O)c1cccn1CC(=O)NCCN1CCN(c2cccc(C)c2C)CC1 | 1.2% | 12.6µM* | u | u | u
Cc1ccccc1NC(=O)c1ccc([N+](=O)[O-])o1 | -9.5% | -34.5% | 15.8µM* | i | -16.6%
CC(Oc1cccc(Br)c1)C(=O)NNC(=O)c1ccc2c(c1)NC(=O)CCS2 (configuration not stated) | 44.7µM* | x | x | x | x
Cc1cc(Br)ccc1NC(=O)CSc1nc2cc([N+](=O)[O-])ccc2o1 | 17.8µM* | x | x | x | x
CC(=O)c1cccc(Nc2nc(-c3ccccc3)cs2)c1 | -24.8% | -9.4% | 1.0% | i | 96.5%
Cc1ccc(CNCC(O)(c2ccccc2)c2ccc(Cl)cc2)cc1 (configuration not stated) | -0.3% | -80.0% | u | u | u
O=C(Nc1ccc(F)cc1F)N1CCN(c2ccc(Cl)c(Cl)c2)CC1 | -24.6% | -38.6% | u | u | 20µM*
COc1ccc(-c2cc(C(F)(F)F)c3c(n2)sc2c(O)cc(=O)[nH]c23)c(OC)c1 | u | 2.24µM* | 7.6% | i | -11.7%
CCOc1ccc(NC(=O)CSc2nccc(-c3ccc(Br)cc3)n2)cc1 | 17.7% | x | x | x | x
Cc1cccc(N2CCN(c3ccc(C(=O)O)cc3NC(=O)c3cccc(Cl)c3)CC2C)c1 (configuration not stated) | 44.7µM* | -22.0% | -37.5% | i | 6.1%
COc1ccc(-c2cccc(NS(=O)(=O)c3cc(C)c(Cl)cc3C)c2)nn1 | -18.2% | 11.2µM* | u | i | -22.0%
O=C(Nc1ccccc1Sc1ccccc1)C1CC=CCC1 (configuration not stated) | -2.6% | x | x | x | x
COc1ccc2c(c1)c(C(=O)CN(C)C)c(C)n2C | u | -17.7% | -0.5% | x | x
C#CCOCCOCCOCCNc1nc(N2CCN(C(=O)[C@H](CCCCN)n3cc(CC(C)O)nn3)CC2)nc(N2CCN(C(=O)[C@H](CCCCN)n3cc(CC(C)O)nn3)CC2)n1 (some centres not stated) | 12.6µM* | 0.1% | 4.7% | i | 9.8%
O=C(c1cccs1)c1no[n+]([O-])c1C(=O)c1cccs1 | x | -40.5% | 25.1µM* | 28.2µM* | u
SMILES | ALOX12 inh | HepG2 viability | TGFb SMAD3 inh | S2 tox | ATXN2 expr inh
COC(=O)c1cc(Br)ccc1O | 15.9% | x | x | x | x
Cc1ccc(-c2nnc(Nc3ccc(O)cc3)c3ccccc23)cc1S(=O)(=O)N1CCN(C)CC1 | u | -21.3% | 10µM* | u | u
O=C(Cn1nnc(-c2cc(C(F)(F)F)cc(C(F)(F)F)c2)n1)NNC(=S)Nc1ccc(Cl)cc1 | 17.8µM* | -53.7% | u | i | -2.4%
C#CCN(C[C@@H]1[C@@H](OC(=O)NCCCCCC)[C@@H](OC(=O)NCCCCCC)Cn2c(=O)ccc(=O)n21)S(=O)(=O)c1ccc(C)cc1 | u | 6.31µM* | 6.31µM* | 3.98µM* | 3.55µM*
CC(=O)OCC1(C)CN(c2ccccc2)N(C(C)=O)C1=O (configuration not stated) | -15.1% | 3.2% | -7.9% | i | x
c1ccc(OCc2nn3c(CN4CCOCC4)nnc3s2)cc1 | 10µM* | x | x | x | x
S=C(NCCc1ccccc1)NC1CCCc2ccccc21 (configuration not stated) | 14.1µM* | x | x | x | x
O=C(NCCc1ccccc1)Nc1ccc(CN2CCOC2=O)cc1 | 27.6% | x | x | x | x
FC(F)(F)c1cc(CCN2C(=S)NC[C@@H]2CC2CCCCC2)cc(C(F)(F)F)c1 | u | -29.8% | 14.1µM* | 20µM* | u
Cc1ccc(-c2c(C(F)(F)F)nn3c(N4CCN(CCO)CC4)cc(C)nc23)cc1 | 57.6% | x | x | x | x
CCc1ccc2oc(-c3ccc(CN)cc3)nc2c1 | -27.6% | x | x | x | x
C=CC[n+]1c(-c2ccc(Cl)cc2Cl)csc1Nc1ccc(NC(C)=O)cc1 | u | 22.4µM* | u | u | u
OC(c1cccc(Cl)c1)c1ncc(-c2ccc(Oc3ccccc3)cc2)[nH]1 (configuration not stated) | u | 11.2µM* | 17.8µM* | x | u
Cc1ccc(NC(=O)C2CCN(S(=O)(=O)c3c(C)noc3/C=C/c3cccs3)CC2)cc1F | -21.3% | -26.0% | u | x | x
COCCCn1c(-c2ccc(O)c(OC)c2)nc2c1c(=O)[nH]c(=O)n2CC(C)C | -23.3% | x | x | x | x
CCOc1ccc(Br)cc1C1C(C#N)=C(N)Oc2cc3c(cc21)OCO3 (configuration not stated) | 7.08µM* | x | x | x | x
COc1ccc(NC(=O)c2cc(S(=O)(=O)NCC3COc4ccccc4O3)ccc2F)cc1 (configuration not stated) | -0.3% | -12.0% | u | i | -8.8%
CCOc1cc2c(cc1NC(=O)c1ccc(SC)cc1OC)OC(C)C2 (configuration not stated) | 3.1% | x | x | x | x
Cc1cc(=O)c2c(O)c3c(O)cc(=O)c4c3c3c(cc(O)c1c23)C(C)(C)C=4O | u | x | x | i | 27.3µM*!
Cc1cc(N2CCN(C)CC2)nc2ccc(NC(=O)Nc3ccccc3)cc12 | u | 12.6µM* | u | x | -19.2%
O=C/C=C/c1ccccc1[N+](=O)[O-] | -30.0% | x | x | x | x
Cc1ccc2c(=O)cc(C(=O)Nc3cccc(Cl)c3)oc2c1 | -8.3% | x | x | x | x
Fc1cccc(CSc2nnc(-c3c[nH]c4ccccc34)n2C2CC2)c1F | -6.7% | x | x | x | x
CC(=O)N1N=C(c2ccc(C)cc2)OC1c1ccc(Br)cc1 (configuration not stated) | u | -11.0% | 2.1% | i | 48.3%
CN(C)c1ccc(/C=C(\C#N)c2ccccn2)cc1 | u | -61.9% | 26.6% | i | 11.2µM*
CN1CC(=O)N(C2CCNC2)Cc2c(NCc3ccccn3)ncnc21 (configuration not stated) | 42.5% | x | x | x | x
Cc1ccc(CSC(Nc2ccc(F)cc2)=C(C#N)C#N)cc1 | u | -16.3% | 7.08µM* | i | -28.8%

Bioassay records deposited in PubChem by National Center for Advancing Translational Sciences (NCATS).
